About 83,000 compounds went through this panel and 20% of them were active in at least one assay; those are over-represented in the sample as a whole.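 Negative percent growth values reflect cell death: -40 means 40% of the cells present at the start died, and -100 means all died.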 Values without a mark were called inactive. Active and inactive are the calls of the source.
tested on: SK-MEL-28 melanoma; test: NCI-60 one-dose screen, 48 h (100 = growth as untreated, 0 = no growth, -100 = all killed); conditions: 10 µM
Method: Growth inhibition of the SK-MEL-28 human tumor cell line is measured as a screen for anti-cancer activity. Cells are grown in 96 well plates and exposed to the test compound for 48 hours. Compounds are tested at a single concentration, which is 10^-5 M for most compounds. The reported endpoint is percent growth (GI% or GIPRCNT), where numbers from 0 - 100% represent growth inhibition, and numbers from -100% - 0 represent cell death. For example, a value of 40 represents 60% growth inhibition. A value of 0 means no net growth occurred over the course of the experiment. A value of -40 indicates 40% of cells at the beginning of the experiment died by the end of the experiment. A value of -100 means all cells are dead at the end of the experiment.
NCI-60 Human Tumor Cell Lines Screen was performed using the standard one-dose NCI protocol, which is described in more detail at https://dtp.cancer.gov/discovery_development/nci-60/default.htm.
Compounds with GIPRCNT values below 10 were considered active. Activity score was based on GIPRCNT using the following formula: […]
Score is 0 for GIPRCNT values of 100 or above, 50 for GIPRCNT values of 0, and 100 for GIPRCNT values of -100.

First: CCOC(=O)c1[nH]c(C)c(C(C)=O)c1C
Second: Cc1cc(C)c(CC(=O)O)c(C)c1
The growth of the first is lower: 97.4% for the first, 124% for the second.

Compared with `C#CC(C)(O)c1ccc(Cl)cc1` (stereo not given), `CC(=O)c1ccc(C(C)(C)C)cc1` is higher in growth: 110% for the first, 120% for the second.

First: Brc1cnc2ccccc2c1
Second: OCc1cccc2ccccc12
The growth of the first is higher: 113% for the first, 111% for the second.

Compared with `CC1=CC(=O)c2ccccc2C1=O`, `O=C1Cc2ccccc2C(=O)O1` is lower in growth: 116% for the first, 106% for the second.

Going from `CCOC(=O)Nc1nn[nH]n1` to `CCOC(=O)C/C(C)=N\O`, the growth rises from 115% to 121%.

`CC(=O)/C(Cc1ccccc1)=N/O` and `Cc1ccc(O)c(C(=O)c2ccccc2)c1` are the same in growth: 110% for the first, 110% for the second.

Compared with `C/C(=N\NC(=O)c1ccccc1N)c1ccccc1O`, `O=C(O)c1ccccc1NCc1ccco1` is higher in growth: 60.9% for the first, 111% for the second.

First: C#C[C@H]1CCCCCC1O (stereo not given in full)
Second: O=C(NN=C1CCCCC1)C(=O)NN=C1CCCCC1
The growth of the first is higher: 122% for the first, 100% for the second.

First: CC1(O)OC(COc2ccc(Cl)cc2)COC1O (stereo not given)
Second: C[C@]12CC[C@@H]3c4ccc(OCC(=O)O)cc4CC[C@H]3[C@@H]1CCC2=O
The growth of the first is lower: 107% for the first, 118% for the second.

Compared with `O=C(O)CCCC(=O)O`, `CCCCNC(=O)C(=O)NCCCC` is higher in growth: 102% for the first, 112% for the second.

Compared with `N#Cc1c(N)sc(=S)c2c1CCCC2`, `Cc1cc(N)ccc1-c1ccc(N)cc1C` is lower in growth: 112% for the first, 104% for the second.

First: COCCCNC(=O)c1nnn2c1nc(N)c1cc(Cl)ccc12
Second: O=C(NCCNC(=O)c1ccc(Cl)cc1Cl)c1ccc(Cl)cc1Cl
The growth of the first is lower: 87% for the first, 104% for the second.

Compared with `CCCCN(CCCC)CCCO`, `COc1nc(N)nc2c1ncn2C1OC(CO)CC1O` (stereo not given) is lower in growth: 110% for the first, 108% for the second.

First: CC1CC(O)C2C3(C)CCCC2(COC3=O)C12CCC1(CCOC1=O)O2 (stereo not given)
Second: Cc1ccccc1C1N=C2Oc3ccccc3C=C2C(=O)N1 (stereo not given)
The growth of the first is higher: 111% for the first, 41.5% for the second.

First: COc1cc(/C=C(\C#N)C(=O)c2ccccc2)ccc1OCc1ccccc1
Second: O=C(CCNNC(=O)c1ccncc1)NCc1ccccc1
The growth of the first is higher: 112% for the first, 103% for the second.

Compared with `COC(=O)Nc1nc2ccc(C(=O)c3cccs3)cc2[nH]1`, `COc1cc2nn(-c3ccccc3N)nc2cc1OC` is higher in growth: 56.3% for the first, 109% for the second.

Compared with `N#CCc1ccc([N+](=O)[O-])cc1`, `NC(=O)c1ccc(N=C(N)N=C(N)N)cc1` is higher in growth: 106% for the first, 111% for the second.

Compared with `CC(C)(C)c1cc(O)c(C(C)(C)C)cc1O`, `O/N=C/c1ccc(O)cc1O` is higher in growth: 94.4% for the first, 107% for the second.

First: CN(C)c1ccc2oc(=O)c3ccccc3c2c1
Second: c1ccc2c(c1)Sc1ccccc1S2
The growth of the first is higher: 113% for the first, 110% for the second.

Work on `CSc1[nH]c(=O)ncc1F` yielded a growth of 111%.

In the case of `Cc1cc(C(O)(c2ccc(Nc3ccccc3)cc2)c2ccc(Nc3ccc(S(=O)(=O)O)cc3)cc2)ccc1N` (stereo not given), the growth is reported as -86.9% (active).

Reference: PubChem BioAssay (NCI)
